Data reported in PubChem BioAssay (NCI).
Where “and” joins values, the source holds several entries; their conditions need not be identical. Equal entries are not always repeated. This is part of a sample that, as a whole, favours compounds with a hit. Of some 83,000 tested, about 20% had one in any assay.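 A percent growth of 40 corresponds to 60% growth inhibition; 0 means no net growth; -100 means all cells died. Active threshold: below 10.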 Calls of active or inactive are those of the source.

What was measured:
Test in all cases: NCI-60 one-dose screen, 48 h (100 = growth as untreated, 0 = no growth, -100 = all killed)
Details in all cases: 10 µM unless noted
BT-549 breast = tested on: BT-549 breast
MDA-MB-435 melanoma = tested on: MDA-MB-435 melanoma
SW-620 colon = tested on: SW-620 colon
MCF7 breast = tested on: MCF7 breast
HCT-116 colon = tested on: HCT-116 colon
HCC-2998 colon = tested on: HCC-2998 colon
KM12 colon = tested on: KM12 colon
T-47D breast = tested on: T-47D breast

| Structure (SMILES) | growth (BT-549 breast) | growth (MDA-MB-435 melanoma) | growth (SW-620 colon) | growth (MCF7 breast) | growth (HCT-116 colon) | growth (HCC-2998 colon) | growth (KM12 colon) | growth (T-47D breast) |
| --- | --- | --- | --- | --- | --- | --- | --- | --- |
| CCN(CC)CCC(CNc1c2ccc([N+](=O)[O-])cc2nc2cc(OC)c(OC)cc12)c1ccccc1 (stereo unspecified) | -33.9% (active) and -92.7% (active) | -92.2% (active) and -97.3% (active) | 6.7% (active) | -50.2% (active) and -97.5% (active) | -69% (active) and -89.1% (active) | -98.9% (active) | -63.5% (active) and -100% (active) | – |
| CCCCCCCCCCCCCCCCOc1ccc(C)cc1 | 112% (inactive) | 111% (inactive) | 101% (inactive) | 102% (inactive) | 108% (inactive) | 105% (inactive) | 108% (inactive) | – |
| Nc1n[nH]c(=S)n1-c1ccc(Cl)cc1 | 92.5% (inactive) | 112% (inactive) | 97% (inactive) | 90.8% (inactive) | 95.4% (inactive) | 108% (inactive) | 103% (inactive) | – |
| O=[N+]([O-])c1ccccc1/C=N\Nc1ccccc1 | 91.1% (inactive) and 97.8% (inactive) | 88.8% (inactive) and 83.6% (inactive) | 95% (inactive) and 93.3% (inactive) | 66.3% (inactive) and 69.4% (inactive) | 79.2% (inactive) and 84.5% (inactive) | 88.6% (inactive) and 91.5% (inactive) | 40.6% (inactive) and 36.1% (inactive) | – |
| CC(C)(C)c1ccc(O)c(CNC2CCCCC2)c1 | 85.1% (inactive) | 97.9% (inactive) and 96.6% (inactive) | 101% (inactive) and 98.5% (inactive) | 93% (inactive) and 93.8% (inactive) | 86.7% (inactive) and 88.3% (inactive) | 52.7% (inactive) and 104% (inactive) | 105% (inactive) and 92.2% (inactive) | – |
| Cn1c(=O)n(-c2ccc(C(C)(C)C#N)cc2)c2c3cc(-c4cnc5ccccc5c4)ccc3ncc21 | -8.12% (active) and -14.5% (active) | 2.94% (active) and 5.92% (active) | 8% (active) and 3.15% (active) | 4.64% (active) and -3.88% (active) | 16.8% (inactive) and 13% (inactive) | 1.76% (active) and 7.09% (active) | 3.33% (active) and -9.75% (active) | – |
| O=C(Nc1ccc(Br)cc1)c1cc(Br)ccc1O | -16.1% (active) and -40.7% (active) | -1.59% (active) and -13.4% (active) | 12.4% (inactive) and 4.33% (active) | 5.04% (active) and 4.44% (active) | 0.123% (active) and 0.553% (active) | 24.4% (inactive) and -42.1% (active) | 4.3% (active) and -15.4% (active) | – |
| CCCCCN(CCCCC)CC(O)c1cc2c(c3ccccc13)CCCC2 (stereo unspecified) | 88.8% (inactive) and 59.8% (inactive) | 83.4% (inactive) and 69.8% (inactive) | 28.9% (inactive) and 30.4% (inactive) | 44.8% (inactive) and 23.5% (inactive) | 20.2% (inactive) and 17.9% (inactive) | 13.1% (inactive) | 50.5% (inactive) and 35.3% (inactive) | – |
| O=C1CCN(Cc2ccccc2)C(=S)N1 | 101% (inactive) and 117% (inactive) | 108% (inactive) and 105% (inactive) | – | 119% (inactive) and 86% (inactive) | 103% (inactive) and 106% (inactive) | 98.8% (inactive) and 99.9% (inactive) | 104% (inactive) and 105% (inactive) | 113% (inactive) and 103% (inactive) |
| CC(C)N=c1cc2n(-c3ccc(Cl)cc3)c3ccccc3nc-2cc1Nc1ccc(Cl)cc1 | 41.2% (inactive) and 11.6% (inactive) and -4.5% (active) | -25.6% (active) and -22.8% (active) and -46.2% (active) | – | 11.9% (inactive) and 18.4% (inactive) and 10.5% (inactive) | -54.6% (active) and -63.1% (active) and -82.7% (active) | 16.8% (inactive) and -34.4% (active) and -17.4% (active) | 12.6% (inactive) and 5.23% (active) and -1.86% (active) | 38.3% (inactive) and 32.9% (inactive) and 41.5% (inactive) |
| CC1=CCC2CC1C2(C)C (stereo unspecified) | 71.6% (inactive) and 68.8% (inactive) | 98.3% (inactive) and 94.2% (inactive) | 101% (inactive) and 103% (inactive) | 98.1% (inactive) and 91.6% (inactive) | 92.2% (inactive) | 42.3% (inactive) | 100% (inactive) and 110% (inactive) | – |
| COc1ccccc1C(C)=O | 109% (inactive) and 100% (inactive) | 104% (inactive) and 112% (inactive) | 95.4% (inactive) and 105% (inactive) | 103% (inactive) and 96.6% (inactive) | 107% (inactive) and 102% (inactive) | 111% (inactive) and 107% (inactive) | 102% (inactive) and 111% (inactive) | – |
| CC(=O)c1ccccc1O | 95.9% (inactive) and 110% (inactive) and 91.1% (inactive) | 105% (inactive) and 111% (inactive) and 109% (inactive) | – | 102% (inactive) and 94% (inactive) and 101% (inactive) | 97.8% (inactive) and 92.6% (inactive) and 101% (inactive) | 99.7% (inactive) and 102% (inactive) and 97.2% (inactive) | 103% (inactive) and 100% (inactive) and 110% (inactive) | 107% (inactive) and 81.2% (inactive) and 103% (inactive) |
| O=C(O)c1cc(C(=O)O)cc([N+](=O)[O-])c1 | 102% (inactive) | 99% (inactive) | 107% (inactive) | 104% (inactive) | 101% (inactive) | 110% (inactive) | 109% (inactive) | – |
| CCC(=O)C(CC)c1cccc(OC)c1 (stereo unspecified) | 105% (inactive) | 101% (inactive) | 105% (inactive) | 104% (inactive) | 104% (inactive) | 112% (inactive) | 111% (inactive) | – |
| O=C1C=CC=C/C1=C1\N=C(c2ccccc2OCC(=O)c2ccc(Br)cc2)SS1 | – | – | – | 77.7% [100 µM] (inactive) and 77% [100 µM] (inactive) | – | – | – | – |
| C=CC1=C(C)C2=NC1=CC1=NC(=C(CC)/C1=C\O)C=C1N=C3C(=C1C)C(=O)[C@H](C(=O)OC)C3=C1NC(=C2)[C@@H](C)[C@@H]1CCC(=O)O | – | – | – | 16.5% [100 µM] (inactive) and 5.87% [100 µM] (active) | – | – | – | – |
| O=C1NC(N/N=C\C(O)C(O)C(O)C(O)CO)=N/C1=C\c1ccc(Cl)cc1 (stereo unspecified) | – | – | – | 58.4% [100 µM] (inactive) and 13.9% [100 µM] (inactive) | – | – | – | – |
| CCOC(=O)COc1cc(-c2ccccc2)nc2cc(F)ccc12 | – | – | – | 49.3% [100 µM] (inactive) and 35.8% [100 µM] (inactive) | – | – | – | – |
| C=C(CCC(C(=O)O)C1CCC2(C)C3=C(CCC12C)C1(C)CCC(O)C(C)(C)C1CC3)C(C)C (stereo unspecified) | – | – | – | -52.5% [100 µM] (active) and -56.2% [100 µM] (active) | – | – | – | – |
| O=C(O)C1C2C=CC(C2)C1C(=O)O (stereo unspecified) | 96.8% (inactive) and 58.3% (inactive) and 105% (inactive) | 101% (inactive) and 19.1% (inactive) and 100% (inactive) | – | 97.4% (inactive) and 5.27% (active) and 104% (inactive) | 104% (inactive) and 17.3% (inactive) and 112% (inactive) | 117% (inactive) and 46.1% (inactive) and 107% (inactive) | 106% (inactive) and 25.4% (inactive) and 104% (inactive) | – |
